Results filed as inconclusive are left out. Calls of active or inactive are those of the source. Calls follow the shape of the dose curve; as a rule, active = well fitted curve in the direction sought with a large enough effect; inconclusive = small, poorly fitted or top-dose-only effect, or another doubt; inactive = no such curve, though single readings can be large or run the other way.
molecular target: Ferritin light chain (Equus caballus) (UniProt P02791); test: qHTS Validation Assay for Identification of Novel General Anesthetics (AID 2323); conditions: horse apoferritin, anesthetic-site fluorescent probe displacement; series mostly up to 76.9 µM; activity change, negative = inhibition: at the top concentration
Sequence (P02791 2-175 limits assumed): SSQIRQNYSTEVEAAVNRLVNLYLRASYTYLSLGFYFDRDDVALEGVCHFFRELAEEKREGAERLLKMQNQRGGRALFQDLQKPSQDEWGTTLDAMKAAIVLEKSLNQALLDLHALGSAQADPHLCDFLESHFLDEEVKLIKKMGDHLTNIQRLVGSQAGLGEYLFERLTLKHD
From the text: Source: NIH Chemical Genomics Center [NCGC]
Assay Submitter: Roderic Eckenhoff, University of Pennsylvania
Screening Center PI: Christopher P. Austin, NIH
Probe Development: NIH Chemical Genomics Center [NCGC]
Anesthetic development has remained a largely empirical process. There are growing concerns about the cognitive effects of known general anesthetics and acceleration of the onset of neurodegenerative disease. The compounds' toxicity and multiple specific binding targets in the mammalian brain [4] has made them less attractive as drug leads. In this assay, a GABAergic mimetic model system, apoferritin and a profluorescent 1-aminoanthracene ligand (1-AMA), was used to construct a competitive binding assay for identification of novel general anesthetics. The assay was validated for 1-AMA using other known anesthetics, such as isoflurane (CID:3763) and propofol (CID: 4943), [6].
[1] S.L. Bianchi, T. Tran, C. Liu, S. Lin, Y. Li, J.M. Keller, R.G. Eckenhoff, and M.F. Eckenhoff, Brain and behavior changes in 12-month-old Tg2576 and nontransgenic mice exposed to anesthetics. Neurobiol Aging 29 (2008) 1002-10.
[2] Z. Xie, Y. Dong, U. Maeda, R.D. Moir, W. Xia, D.J. Culley, G. Crosby, and R.E. Tanzi, The inhalation anesthetic isoflurane induces a vicious cycle of apoptosis and amyloid beta-protein accumulation. J Neurosci 27 (2007) 1247-54.
[3] P. Honegger, and J.M. Matthieu, Selective toxicity of the general anesthetic propofol for GABAergic neurons in rat brain cell cultures. J Neurosci Res 45 (1996) 631-6.
[4] M.F. Eckenhoff, K. Chan, and R.G. Eckenhoff, Multiple specific binding targets for inhaled anesthetics in the mammalian brain. J Pharmacol Exp Ther 300 (2002) 172-9.
[5] C.A. Butts, J. Xi, G. Brannigan, A.A. Saad, S.P. Venkatachalan, R.A. Pearce, M.L. Klein, R.G. Eckenhoff, and I.J. Dmochowski, Identification of a fluorescent general anesthetic, 1-aminoanthracene. Proc Natl Acad Sci U S A 106 (2009) 6501-6.
[6] W.A. Lea, J. Xi, A. Jadhav, L. Lu, C.P. Austin, A. Simeonov, and R.G. Eckenhoff, A high-throughput approach for identification of novel general anesthetics. PLoS One 4 (2009) e7150.
Three uL of reagents (free 1-AMA (50% saturated solution of 1-aminoanthracene
in PBS) in columns 3, 4 as negative control and 1-AMA/apoferritin mixture (10 uM horse-spleen apoferritin in 50% saturated 1-aminoanthracene in PBS) in columns 1, 2, 5-48) was dispensed into 1536-well Greiner black assay plates. Compounds (23 nL) were transferred via Kalypsys pintool equipped with 1,536-pin array (10 nL slotted pins, V&P Scientific, San Diego, CA). Titration of the positive control, propofol, were delivered via pin transfer from separate control plates to the 2nd column of each assay plate. The starting concentration of the control, dissolved in DMSO, was at 160 mM, followed by two-fold dilution points in duplicate, for a total of 16 concentrations. The plates were incubated for 10 min at room temperature, and then read on an EnVision HTS multilabel reader (Perkin-Elmer, Waltham, MA) (end point read, 3 min/plate) using Fura2 BFP excitation filter (380 nm, bandwidth 10 nm) and fluorescein emission filter (535 nm, bandwidth 25 nm) set. A LANCE/DELFIA dichroic mirror with a cutoff wavelength at 400 nm was used to maximize signal accuracy and strength. Vehicle-only plates, with DMSO being pin-transferred to the entire column 5-48 compound area, were inserted uniformly at the beginning and the end of each library in order to monitor for and record any shifts in the background. Activity was computed as the normalized fluorescence response relative to free 1-AMA and 1-AMA/apoferritin complex values. Concentration-effect relationships were derived by using curve fitting algorithms developed in-house (http://ncgc.nih.gov/pub/openhts/). A four parameter Hill equation was fitted to the concentration-response data by minimizing the residual error between the modeled and observed responses.
% is scaled to controls: 0 for no effect and ±100 for the full control effect; potency is read from the fitted curve at half-maximal effect.

SMILES | activity change, negative = inhibition | Potency
O=C(c1ccc(F)cc1)C1CCN(CCn2c(=O)[nH]c3ccccc3c2=O)CC1 | -20.5% (inactive) | 
N[C@@H](Cc1c[nH]c2ccc(O)cc12)C(=O)O | -6.67% (inactive) | 
CNCCCC12CCC(c3ccccc31)c1ccccc12 | -7.25% (inactive) | 
COc1ccccc1OCC(O)CN1CCN(CC(=O)Nc2c(C)cccc2C)CC1 (stereo not given) | -6.04% (inactive) | 
CC(C)NCC(O)c1ccc(O)c(O)c1 (stereo not given) |  | inactive
CCOC(=O)Nc1ccc(NCc2ccc(F)cc2)nc1N | 22.7% (inactive) | 
O=c1c(O)c(-c2ccc(O)c(O)c2)oc2cc(O)cc(O)c12 | -8.68% (inactive) | 
NCCCCCC(=O)O | 21.3% (inactive) | 
CC(C)(Oc1ccc(C2CC2(Cl)Cl)cc1)C(=O)O (stereo not given) | -5.12% (inactive) | 
NCCS(=O)(=O)O | -2.26% (inactive) | 
Cc1cn([C@H]2C=C[C@@H](CO)O2)c(=O)[nH]c1=O | -3.18% (inactive) | 
CC(COc1ccccc1)N(CCCl)Cc1ccccc1 (stereo not given) | -14% (inactive) | 
COc1cc2nc(N3CCN(C(=O)C4COc5ccccc5O4)CC3)nc(N)c2cc1OC (stereo not given) | 46.4% (inactive) | 
COc1ccc2c(c1)c(CC(=O)O)c(C)n2C(=O)c1ccc(Cl)cc1 | -2.44% (inactive) | 
CCC1(c2ccccc2)C(=O)NCNC1=O | 8.88% (inactive) | 
CC(C(=O)O)c1cccc(C(=O)c2ccccc2)c1 (stereo not given) | -4.8% (inactive) | 
CN1CCN(CCCN2c3ccccc3Sc3ccc(Cl)cc32)CC1 | 6.17% (inactive) | 
NC(=O)NO | -2.89% (inactive) | 
O=C1N(c2ccccc2)c2ccccc2C1(Cc1ccncc1)Cc1ccncc1 | -2.36% (inactive) | 
COc1ccc2[nH]cc(CCNC(C)=O)c2c1 | -2.92% (inactive) | 

SMILES | activity change, negative = inhibition | Potency
CN1CCN(C2=Nc3cc(Cl)ccc3Nc3ccccc32)CC1 | -14.1% (inactive) | 
COc1nc(C)nc(Cl)c1NC1=NCCN1 | -0.176% (inactive) | 
Cc1cc(C(C)(C)C)c(O)c(C)c1CC1=NCCN1 | -9.42% (inactive) | 
CC[N+](CC)(CC)CCOc1cccc(OCC[N+](CC)(CC)CC)c1OCC[N+](CC)(CC)CC | -4.9% (inactive) | 
CC(CCc1ccc(O)cc1)NCCc1ccc(O)c(O)c1 (stereo not given) | -6.06% (inactive) | 
Nc1nc2c(ncn2COC(CO)CO)c(=O)[nH]1 | -7.1% (inactive) | 
O=c1[nH]cc(F)c(=O)[nH]1 | -3.86% (inactive) | 
Nc1ccn([C@H]2CC[C@@H](CO)O2)c(=O)n1 | -5.56% (inactive) | 
O=C1c2c(O)ccc(O)c2C(=O)c2c(NCCNCCO)ccc(NCCNCCO)c21 |  | 17.8 µM (active)
COc1ccc(C2CNC(=O)C2)cc1OC1CCCC1 (stereo not given) | -2.06% (inactive) | 
CN(C)CCOC(c1ccccc1)c1ccccc1 | -9.57% (inactive) | 
CN1CCC(=C2c3ccccc3CC(=O)c3sccc32)CC1 | -10.8% (inactive) | 
Cn1cnc2c1c(=O)[nH]c(=O)n2C | -7.87% (inactive) | 
Cn1c(=O)c2[nH]cnc2n(C)c1=O | -1.87% (inactive) | 
CCc1cccc2c3c([nH]c12)C(CC)(CC(=O)O)OCC3 (stereo not given) | -6.88% (inactive) | 
Clc1ccc(C(c2ccccc2Cl)C(Cl)Cl)cc1 (stereo not given) | 3.31% (inactive) | 
CCC1(C)CC(=O)NC1=O (stereo not given) | -4.19% (inactive) | 
Fc1ccc([C@@H]2CCNC[C@H]2COc2ccc3c(c2)OCO3)cc1 | -12% (inactive) | 
Cn1c(=O)c2c(ncn2C)n(C)c1=O | -4.17% (inactive) | 
NC(=O)OCC(COC(N)=O)c1ccccc1 | -11.5% (inactive) | 

Reference: PubChem BioAssay (NCATS)
